Results published in PubChem BioAssay AID1159580 (chemical genetic matrix, 2015).
The campaign covered roughly 5,500 compounds. About 2,000 (36%) were called active. Another 18% or so got no clear call; they are omitted. No stated cut-off is given here; in the data, active means normalized growth mostly below about 0.91 (no sharp cut-off); inconclusive means no clear call, values can overlap the other calls; inactive means mostly above about 0.92. The list shows a part of the results.

Assay: chemical genetic growth profiling, strain panel (AID 1159580);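 further: tested at 20 µM; growth read once vehicle control cultures reached saturation at 30 °C; 1 = growth at the plate median or of vehicle wells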
Details: growth OD

Measured: normalized growth

CO[C@H]1[C@H](O)[C@H](O[C@H]2CC[C@]3(C)C4CC[C@]5(C)C(C6=CC(=O)OC6)CC[C@]5(O)C4CC[C@@H]3C2)O[C@@H](C)[C@@H]1O (some centres undefined)
inactive: S. cerevisiae deletion strains, locus YJR043C, strain POL32, stronger effect = lower value 1.02 | S. cerevisiae deletion strains, locus YJR075W, strain HOC1, stronger effect = lower value 1.02 | S. cerevisiae deletion strains, locus YKL009W, strain mrt4, stronger effect = lower value 0.996 | S. cerevisiae deletion strains, locus YKL068W, stronger effect = lower value 1 | S. cerevisiae deletion strains, locus YKL085W, strain MDH1 (second series), stronger effect = lower value 1.01 | S. cerevisiae deletion strains, locus YKL085W, strain MDH1, stronger effect = lower value 1.01 | S. cerevisiae deletion strains, locus YKL160W, strain elf1, stronger effect = lower value 0.989 | S. cerevisiae deletion strains, locus YKL190W, strain CNB1, stronger effect = lower value 1.01 | S. cerevisiae deletion strains, locus YKR001C, strain vps1, stronger effect = lower value 0.992 | S. cerevisiae deletion strains, locus YKR026C, strain gcn3, stronger effect = lower value 0.995 | S. cerevisiae deletion strains, locus YKR091W, strain srl3, stronger effect = lower value 0.995 | S. cerevisiae deletion strains, locus YLL001W, strain dnm1, stronger effect = lower value 0.999 | S. cerevisiae deletion strains, locus YLL026W, stronger effect = lower value 1 | S. cerevisiae deletion strains, locus YLL041C, strain sdh2, stronger effect = lower value 1.01 | S. cerevisiae deletion strains, locus YLR027C, strain aat2, stronger effect = lower value 0.999 | S. cerevisiae deletion strains, locus YLR039C, strain RIC1, stronger effect = lower value 1.02 | S. cerevisiae deletion strains, locus YLR058C, strain SHM2, stronger effect = lower value 1.02 | S. cerevisiae deletion strains, locus YLR102C, strain apc9, stronger effect = lower value 1 | S. cerevisiae deletion strains, locus YLR221C, strain rsa3, stronger effect = lower value 1.01 | S. cerevisiae deletion strains, locus YLR258W, strain gsy2, stronger effect = lower value 1 | S. cerevisiae deletion strains, locus YLR262C, strain YPT6 (second series), stronger effect = lower value 1.01 | S. cerevisiae deletion strains, locus YLR262C, strain YPT6, stronger effect = lower value 1.01 | S. cerevisiae deletion strains, locus YLR268W, strain sec22, stronger effect = lower value 1.02 | S. cerevisiae deletion strains, locus YLR320W, strain mms22, stronger effect = lower value 1.01 | S. cerevisiae deletion strains, locus YLR330W, strain CHS5, stronger effect = lower value 1.02 | S. cerevisiae deletion strains, locus YLR342W, strain FKS1 (second series), stronger effect = lower value 1.06 | S. cerevisiae deletion strains, locus YLR342W, strain FKS1, stronger effect = lower value 1 | S. cerevisiae deletion strains, locus YLR357W, strain rsc2, stronger effect = lower value 0.992 | S. cerevisiae deletion strains, locus YLR370C, strain arc18, stronger effect = lower value 1 | S. cerevisiae deletion strains, locus YLR371W, strain rom2, stronger effect = lower value 1.02 | S. cerevisiae deletion strains, locus YLR384C, strain iki3, stronger effect = lower value 0.991 | S. cerevisiae deletion strains, locus YLR418C, strain cdc73, stronger effect = lower value 1.03 | S. cerevisiae deletion strains, locus YML016C, strain PPZ1, stronger effect = lower value 1.01 | S. cerevisiae deletion strains, locus YML032C, strain rad52, stronger effect = lower value 1 | S. cerevisiae deletion strains, locus YML120C, strain ndi1, stronger effect = lower value 1.03 | S. cerevisiae deletion strains, locus YML124C, strain tub3, stronger effect = lower value 1.01 | S. cerevisiae deletion strains, locus YMR058W, strain fet3, stronger effect = lower value 1.02 | S. cerevisiae deletion strains, locus YMR078C, strain ctf18, stronger effect = lower value 1.01 | S. cerevisiae deletion strains, locus YMR125W, strain sto1, stronger effect = lower value 0.981 | S. cerevisiae deletion strains, locus YMR129W, stronger effect = lower value 1.01 | S. cerevisiae deletion strains, locus YMR205C, strain PFK2, stronger effect = lower value 1 | S. cerevisiae deletion strains, locus YMR223W, strain ubp8, stronger effect = lower value 0.994 | S. cerevisiae deletion strains, locus YMR231W, strain pep5, stronger effect = lower value 1 | S. cerevisiae deletion strains, locus YMR263W, strain SAP30, stronger effect = lower value 1.01 | S. cerevisiae deletion strains, locus YMR307W, strain GAS1, stronger effect = lower value 1.06 | S. cerevisiae deletion strains, locus YNL067W, strain RPL9B, stronger effect = lower value 1.02 | S. cerevisiae deletion strains, locus YNL071W, strain lat1, stronger effect = lower value 0.996 | S. cerevisiae deletion strains, locus YNL128W, strain TEP1, stronger effect = lower value 1.04 | S. cerevisiae deletion strains, locus YNL153C, strain GIM3, stronger effect = lower value 1.02 | S. cerevisiae deletion strains, locus YNL209W, strain ssb2, stronger effect = lower value 0.985 | S. cerevisiae deletion strains, locus YNL233W, strain BNI4, stronger effect = lower value 1.02 | S. cerevisiae deletion strains, locus YNL248C, strain rpa49, stronger effect = lower value 0.991 | S. cerevisiae deletion strains, locus YNL250W, strain rad50, stronger effect = lower value 1 | S. cerevisiae deletion strains, locus YNL271C, strain bni1, stronger effect = lower value 1.01 | S. cerevisiae deletion strains, locus YNL298W, strain CLA4, stronger effect = lower value 0.999 | S. cerevisiae deletion strains, locus YNL307C, strain MCK1, stronger effect = lower value 1.02 | S. cerevisiae deletion strains, locus YNL322C, strain KRE1 (second series), stronger effect = lower value 0.989 | S. cerevisiae deletion strains, locus YNL322C, strain KRE1, stronger effect = lower value 1.01 | S. cerevisiae deletion strains, locus YNR049C, strain mso1, stronger effect = lower value 1 | S. cerevisiae deletion strains, locus YNR052C, strain pop2, stronger effect = lower value 1 | S. cerevisiae deletion strains, locus YOL006C, strain TOP1, stronger effect = lower value 1.06 | S. cerevisiae deletion strains, locus YOL012C, strain htz1 1.19 | S. cerevisiae deletion strains, locus YOL147C, strain pex11, stronger effect = lower value 1.01 | S. cerevisiae deletion strains, locus YOR001W, strain rrp6, stronger effect = lower value 1.02 | S. cerevisiae deletion strains, locus YOR061W, strain CKA2, stronger effect = lower value 1.01 | S. cerevisiae deletion strains, locus YOR069W, strain VPS5, stronger effect = lower value 1.01 | S. cerevisiae deletion strains, locus YOR070C, strain gyp1, stronger effect = lower value 1.01 | S. cerevisiae deletion strains, locus YOR080W, strain dia2, stronger effect = lower value 1 | S. cerevisiae deletion strains, locus YOR083W, strain WHI5, stronger effect = lower value 0.955 | S. cerevisiae deletion strains, locus YOR106W, strain vam3, stronger effect = lower value 0.984 | S. cerevisiae deletion strains, locus YOR136W, strain idh2, stronger effect = lower value 1.01 | S. cerevisiae deletion strains, locus YOR144C, strain elg1, stronger effect = lower value 1.01 | S. cerevisiae deletion strains, locus YOR184W, strain ser1, stronger effect = lower value 1.01 | S. cerevisiae deletion strains, locus YOR265W, strain rbl2, stronger effect = lower value 1.01 | S. cerevisiae deletion strains, locus YOR270C, strain vph1, stronger effect = lower value 0.97 | S. cerevisiae deletion strains, locus YOR290C, strain snf2, stronger effect = lower value 1.01 | S. cerevisiae deletion strains, locus YOR316C, strain cot1, stronger effect = lower value 1 | S. cerevisiae deletion strains, locus YPL051W, strain arl3, stronger effect = lower value 0.994 | S. cerevisiae deletion strains, locus YPL055C, strain LGE1, stronger effect = lower value 1 | S. cerevisiae deletion strains, locus YPL078C, strain atp4, stronger effect = lower value 0.989 | S. cerevisiae deletion strains, locus YPL106C, strain sse1, stronger effect = lower value 0.959 | S. cerevisiae deletion strains, locus YPL240C, strain hsp82, stronger effect = lower value 0.998 | S. cerevisiae deletion strains, locus YPL241C, strain CIN2, stronger effect = lower value 1.01 | S. cerevisiae deletion strains, locus YPR119W, strain clb2, stronger effect = lower value 0.996 | S. cerevisiae deletion strains, locus YPR141C, strain kar3, stronger effect = lower value 1 | S. cerevisiae deletion strains, locus YPR163C, strain tif3, stronger effect = lower value 1.01 | S. cerevisiae deletion strains, locus YPR167C, strain met16, stronger effect = lower value 0.998 | S. cerevisiae deletion strains, strain wtn01, stronger effect = lower value 1 | S. cerevisiae strains, strain wild type, stronger effect = lower value 1.02
